Structures can show the parent of a compound that is named as a salt.

This experiment relates to Danio rerio larvae (5 dpf). Briefly: optomotor response to red moving lines, difference vs DMSO (percentage points (treated minus DMSO)); higher = more of the behaviour than the DMSO vehicle control. Particulars: 10 µM; exposure time: 3 h pre-incubation + 3 h imaging. How it is done:
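5-dpf wild-type zebrafish larvae were imaged in 96-well plates. They were treated with 190 Tocris FDA-approved drugs at 10 µM (1 µl/ml DMSO) for 3 h before and 3 h during imaging at 28.5 °C, 48 larvae per drug. Automated image analysis gave % time moving and optomotor responses. Values are drug group mean minus DMSO vehicle mean (n=844), in percentage points, for 10 behaviours.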
On to `CCCC1O[C@@H]2C[C@H]3[C@@H]4CCC5=CC(=O)C=C[C@]5(C)[C@H]4[C@@H](O)C[C@]3(C)[C@]2(C(=O)CO)O1` (stereo not given in full) [Budesonide], for which the “optomotor response to red moving lines” value was 12.
The result for `O=C(O[C@@H]1C[C@@H]2C[C@H]3C[C@H](C1)N2CC3=O)c1c[nH]c2ccccc12` [Dolasetron mesylate] reads -6.24.
The result for `Cn1cnc([N+](=O)[O-])c1Sc1ncnc2[nH]cnc12` [Azathioprine] reads 3.86; that for `NS(=O)(=O)c1cc(C(=O)O)c(NCc2ccco2)cc1Cl` [Furosemide], 4.84.
To `CC(C)(C(=O)O)c1ccc(C(O)CCCN2CCC(C(O)(c3ccccc3)c3ccccc3)CC2)cc1` (stereo not given) [Fexofenadine hydrochloride] belongs 3.62.
As for `CNC(=O)c1cc(Oc2ccc(NC(=O)Nc3ccc(Cl)c(C(F)(F)F)c3)cc2)ccn1` [Sorafenib], the “optomotor response to red moving lines” value is -10.7.
The result for `Cc1cn([C@H]2C=C[C@@H](CO)O2)c(=O)[nH]c1=O` [Stavudine] reads 9.7.
To `CCCCc1nc(Cl)c(CO)n1Cc1ccc(-c2ccccc2-c2nnn[nH]2)cc1` [Losartan potassium] belongs -6.11; to `Nc1cc(N2CCCCC2)nc(N)[n+]1[O-]` [Minoxidil], -13.4.
To `C[C@@H]1C[C@H]2[C@@H]3CCC4=CC(=O)C=C[C@]4(C)[C@@]3(F)[C@@H](O)C[C@]2(C)[C@@]1(O)C(=O)CO` [Dexamethasone] belongs -2.54; to `CN[C@H]1CC[C@@H](c2ccc(Cl)c(Cl)c2)c2ccccc21` [Sertraline hydrochloride], 21.6.
`OCCN1C[C@H](O)[C@@H](O)[C@H](O)[C@H]1CO` [Miglitol]: the “optomotor response to red moving lines” value is 9.81.
Take `CS(=O)(=O)CCNCc1ccc(-c2ccc3ncnc(Nc4ccc(OCc5cccc(F)c5)c(Cl)c4)c3c2)o1` [Lapatinib]: the “optomotor response to red moving lines” value was 0.000688.
The result for `Nc1nc(Cl)nc2c1ncn2[C@@H]1O[C@H](CO)[C@@H](O)[C@@H]1F` [Clofarabine] reads 1.11; that for `Cc1cccc(C)c1OCC(C)N` (stereo not given) [Mexiletine hydrochloride], 3.43; that for `COc1ccc(Cl)cc1C(=O)NCCc1ccc(S(=O)(=O)NC(=O)NC2CCCCC2)cc1` [Glibenclamide], 10.2.
Consider `Brc1c(NC2=NCCN2)ccc2nccnc12`, for which the “optomotor response to red moving lines” value stood at 17.8.
To `C#C[C@]1(O)CC[C@H]2[C@@H]3CCC4=CC(=O)CC[C@@H]4[C@H]3CC[C@@]21CC` [Levonorgestrel] belongs 4.27.
To `CN/C(=N\CCSCc1nc[nH]c1C)NC#N` [Cimetidine] belongs 5.88; to `COc1ccc(-c2ccc3cc(C(=O)O)ccc3c2)cc1C12CC3CC(CC(C3)C1)C2` [Adapalene], -12.7; to `O=C(O)c1cc(/N=N/c2ccc(S(=O)(=O)Nc3ccccn3)cc2)ccc1O` [Sulfasalazine], 2.01.
To `Nc1nc2[nH]cc(CCc3ccc(C(=O)N[C@@H](CCC(=O)O)C(=O)O)cc3)c2c(=O)[nH]1` [Pemetrexed] belongs -7.22; to `CCOC(=O)[C@H](CCc1ccccc1)N[C@@H](C)C(=O)N1[C@H](C(=O)O)C[C@@H]2CCC[C@@H]21` [Ramipril], -1.65.
As for `C[C@]12CCC(=O)C=C1CC[C@@H]1[C@@H]2[C@@H](O)C[C@@]2(C)[C@H]1CC[C@]2(O)C(=O)CO` [Hydrocortisone], the “optomotor response to red moving lines” value is 13.
The result for `CC1=Nc2ccc(Cl)cc2S(=O)(=O)N1` [Diazoxide] reads 0.599; that for `OCc1cc(C(O)CNCCCCCCOCCCCc2ccccc2)ccc1O` (stereo not given) [Salmeterol xinafoate], 5.
To `CCCCC(=O)N(Cc1ccc(-c2ccccc2-c2nnn[nH]2)cc1)[C@H](C(=O)O)C(C)C` [Valsartan] belongs 7.8; to `NS(=O)(=O)c1cc2c(cc1Cl)NC(C1CC3C=CC1C3)NS2(=O)=O` (stereo not given) [Cyclothiazide], -6.66; to `COc1cc2nccc(Oc3ccc(NC(=O)C4(C(=O)Nc5ccc(F)cc5)CC4)cc3)c2cc1OC`, -13.9.
To `CCOc1nc2cccc(C(=O)O)c2n1Cc1ccc(-c2ccccc2-c2nnn[nH]2)cc1` [Candesartan] belongs 4.89; to `OCCOCCN1CCN(C2=Nc3ccccc3Sc3ccccc32)CC1` [Quetiapine hemifumarate], 6.92; to `COC(=O)C1=C(C)NC(C)=C(C(=O)OC(C)C)C1c1cccc2nonc12` (stereo not given) [Isradipine], -7.63.
With `CC(C)C(=O)Nc1ccc([N+](=O)[O-])c(C(F)(F)F)c1` [Flutamide], the “optomotor response to red moving lines” value was -10.8.
As for `COCCCOc1cc(C[C@@H](C[C@H](N)[C@@H](O)C[C@H](C(=O)NCC(C)(C)C(N)=O)C(C)C)C(C)C)ccc1OC` [Aliskiren hemifumarate], the “optomotor response to red moving lines” value stood at 0.559.
As to `N#C[C@@H]1C[C@@H]2C[C@@H]2N1C(=O)[C@@H](N)C12CC3CC(CC(O)(C3)C1)C2` [Saxagliptin hydrochloride], the “optomotor response to red moving lines” value is -1.45.
The result for `Cc1ccc(N(CC2=NCCN2)c2cccc(O)c2)cc1` [Phentolamine Mesylate] reads 14.5; that for `CCCc1nc2c(C)cc(-c3nc4ccccc4n3C)cc2n1Cc1ccc(-c2ccccc2C(=O)O)cc1` [Telmisartan], -8.2; that for `CCOC(=O)[C@H](CCc1ccccc1)N[C@H]1CCc2ccccc2N(CC(=O)O)C1=O` [Benazepril hydrochloride], 13.
To `Cc1nnc(C(C)C)n1C1C[C@H]2CC[C@@H](C1)N2CC[C@H](NC(=O)C1CCC(F)(F)CC1)c1ccccc1` (stereo in doubt) [Maraviroc] belongs -6.34; to `O=C1CCc2cc(OCCCCc3nnnn3C3CCCCC3)ccc2N1` [Cilostazol], -8.76.

The record behind these values is the supplement of paper PMC9023506.
